Results filed as inconclusive are left out. Active and inactive are the calls of the source. Unless noted, calls follow the shape of the dose curve; as a rule, active = well fitted curve in the direction sought with a large enough effect in the repeat runs; inconclusive = weak or mixed curves; inactive = no such curve, though single readings can be large; an effect the other way counts as inactive or inconclusive.
How the values were obtained:
[1] = qHTS assay for small molecule agonists of the p53 signaling pathway (AID 651631; calls by dose curve; also: nearly all actives have a fitted effect of over 15% in size)
Method in brief: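 Readout was fluorescence from the LiveBLAzer FRET substrate, applied for 2 h at room temperature after 16 h compound exposure at 37 °C. Cells were the p53RE-bla HCT-116 line, with beta-lactamase driven by p53 response elements.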

[2] = qHTS assay for small molecules that induce genotoxicity in human embryonic kidney cells expressing luciferase-tagged ATAD5 (AID 651632); also: nearly all actives have a fitted effect of over 15% in size
Method in brief: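 Test compounds were delivered by pin tool onto HEK293T reporter cells (2,000/well) expressing ATAD5 fused to luciferase. After 16 hr at 37C, 5% CO2, Amplite was added for 30 min at room temperature and luminescence was measured.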

[3] = qHTS assay for small molecule agonists of the p53 signaling pathway - cell viability (AID 651633; calls by dose curve; also: series mostly up to about 83 µM; nearly all actives have a fitted effect of over 30% in size)
Method in brief: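 Viability counter-read: CellTiter-Glo luminescence (30 min, room temperature) in the same p53RE-bla plates. These plates had been exposed to compounds for 16 h at 37 C.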

[4] = qHTS assay for small molecules that induce genotoxicity in human embryonic kidney cells expressing luciferase-tagged ATAD5 - cell viability (AID 651634; calls by dose curve; also: nearly all actives have a fitted effect of over 25% in size)
Method in brief: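 Quantitative high-throughput format. HEK293T cells expressing ATAD5 fused to luciferase were plated at 2,000 cells/well and treated 15.5 hr with compound versus DMSO. Viability was determined by fluorescent live-cell protease substrate, 30 min at 37C.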

[5] = qHTS assay for small molecule disruptors of the mitochondrial membrane potential - cell viability (AID 720634; calls by dose curve;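 also: human HepG2 liver cancer cells; series mostly up to about 83 µM; nearly all actives have a fitted effect of over 20% in size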)
Method in brief: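 Same-well counter-screen: following the MMP dye addition, CellTiter-Glo was added to 1 hr compound-treated HepG2 cells and luminescence read after 30 min at room temperature.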

[6] = qHTS assay for small molecule disruptors of the mitochondrial membrane potential (AID 720635)
Method in brief: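 Mitochondrial membrane potential tracked with Mito-MPS dye, red aggregates (ex 540/em 590 nm) against green monomers (ex 490/em 535 nm). Compound treatment 1 hr at 37C, dye 30 min in HepG2.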

[7] = qHTS assay to test for compound auto fluorescence at 590 nm (red) in HepG2 cells (AID 720674)
Method in brief: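 We screened compounds on adherent HepG2 cells, incubating them for an hour at 37 C in 5% CO2 before reading emission at 590 nm under 540 nm excitation; values reflect equivalence to Rose Bengal sodium fluorescence.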

[8] = qHTS assay to test for compound auto fluorescence at 535 nm (green) in HepG2 cells (AID 720675)
[9] = qHTS assay to test for compound auto fluorescence at 460 nm (blue) in HEK293 cells (AID 720678)
Method in brief: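 Blue read-out at excitation 405 nm and emission 460 nm follows overnight compound exposure of HEK293 cells at 37C in 5% CO2. Activity is given as auto fluorescence equivalency to triamterene.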

[10] = qHTS assay to test for compound auto fluorescence at 590 nm (red) in HEK293 cells (AID 720679)
Method in brief: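 Red channel, Ex/Em 540/590nm; signal expressed as equivalency to Rose Bengal sodium. HEK293, 2,000 cells/well, 10% dialyzed FBS; 23 nL compound pinned after 4-5 hr attachment; overnight 37C/5% CO2 before reading.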

[11] = qHTS assay to test for compound auto fluorescence at 535 nm (green) in HEK293 cells (AID 720680)
[12] = qHTS assay to test for compound auto fluorescence at 460 nm (blue) in HEK293 cell free culture (AID 720681)
Method in brief: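 Blue fluorescence (Ex 405/Em 460 nm, triamterene-equivalent) was read immediately after pin transfer of compound or DMSO into medium (DMEM, 10% FBS) without cells.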

[13] = qHTS assay to test for compound auto fluorescence at 535 nm (green) in HEK293 cell free culture (AID 720682)
Method in brief: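 Compounds were pin-transferred into cell-free DMEM with 10% FBS, and green fluorescence was read at excitation 485 nm and emission 535 nm. Intensities were expressed as fluorescein-equivalent values.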

[14] = qHTS assay to test for compound auto fluorescence at 590 nm (red) in HEK293 cell free culture (AID 720683)
Method in brief: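 Red-channel autofluorescence of compounds in culture medium (DMEM, 10% FBS), no cells, measured at 540/590 nm. Rose Bengal sodium is the reference fluorophore for equivalence.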

[15] = qHTS assay to test for compound auto fluorescence at 590 nm (red) in HepG2 cell free culture (AID 720684)
Method in brief: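 Cell-free; medium MEM + 10% FBS; compound or DMSO added by pintool; read Ex 540/Em 590 nm; Rose Bengal sodium as red reference fluorophore.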

[16] = qHTS assay to test for compound auto fluorescence at 460 nm (blue) in HepG2 cell free culture (AID 720685)
Method in brief: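 Cell-free plates of MEM plus 10% FBS received 23 nL compound or DMSO vehicle; blue-channel (405/460 nm) intensity scored against triamterene as reference fluorophore.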

[17] = qHTS assay to test for compound auto fluorescence at 535 nm (green) in HepG2 cell free culture (AID 720686)
[18] = qHTS assay to test for compound auto fluorescence at 460 nm (blue) in HepG2 cells (AID 720687)
Method in brief: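 Blue-channel autofluorescence (Ex/Em 405/460 nm, triamterene-equivalent) was measured after 1 hr compound exposure at 37 C, 5% CO2. Cells were HepG2, plated overnight at 37 C in MEM plus 10% FBS.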

[19] = biological target: Glucocorticoid receptor (Homo sapiens) (UniProt P04150); experiment: qHTS assay to identify small molecule agonists of the glucocorticoid receptor (GR) signaling pathway (AID 720691; active = well fitted activation curve with a large enough effect in the signal ratio in the repeat runs, not every such curve was filed as active; the % refers to the signal ratio)
Method in brief: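 A HeLa cervical cancer line expressing GR and a glucocorticoid response element-driven beta-lactamase gene is treated with compounds for 18 h; LiveBLAzer B/G FRET substrate is then applied and fluorescence read.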

[20] = biological target: Glucocorticoid receptor (Homo sapiens) (UniProt P04150); experiment: qHTS assay to identify small molecule antagonists of the glucocorticoid receptor (GR) signaling pathway (AID 720692; active = well fitted inhibition curve with a large enough effect in the signal ratio in the repeat runs, not every such curve was filed as active; the % refers to the signal ratio)
Method in brief: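 GRE-bla HeLa line, dex-stimulated (5 nM final). Compound exposure 18 h, 37 C. Beta-lactamase FRET read after 2 h RT substrate.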

[21] = qHTS assay to identify small molecule antagonists of the glucocorticoid receptor (GR) signaling pathway - cell viability counter screen (AID 720693); also: nearly all actives have a fitted effect of over 55% in size
[22] = qHTS assay for identifying genotoxic compounds that show differential cytotoxicity against isogenic chicken DT40 cell lines with known DNA damage response pathways - Rad54/Ku70 mutant cell line (AID 743015); also: nearly all actives have a fitted effect of over 60% in size
[23] = qHTS assay to identify small molecule antagonists of the androgen receptor (AR) signaling pathway - cell viability counter screen (AID 743033; also: nearly all actives have a fitted effect of over 45% in size)
[24] = qHTS assay to identify small molecule antagonists of the androgen receptor (AR) signaling pathway using the MDA cell line - cell viability counter screen (AID 743041; also: nearly all actives have a fitted effect of over 45% in size)
Method in brief: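 Viability read by CellTiter-Fluor fluorescence in the same wells as the antagonist screen, added after 15.5 h of a 16 h, 37C exposure. Human breast carcinoma MDA-kb2 AR-luc cells, compounds co-dosed with agonist R1881.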

[25] = qHTS assay to identify small molecule antagonists of the thyroid receptor (TR) signaling pathway - cell viability counter screen (AID 743064); also: nearly all actives have a fitted effect of over 50% in size
Method in brief: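 In-well cytotoxicity read by CellTiter-Fluor (30 min, 37 C) following 23.5 h exposure of GH3 cells bearing a TRE-luciferase sensor. Compounds were added alongside 1 nM (final) T3 to drive TR transactivation.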

[26] = qHTS assay to identify small molecule antagonists of the thyroid receptor (TR) signaling pathway (AID 743065); also: series mostly up to about 70 µM; nearly all actives have a fitted effect of over 55% in size
Method in brief: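 Antagonism measured as loss of luciferase signal in GH3 cells stably carrying a TRE-luciferase reporter, co-treated with compound and T3 (1 nM final) for 23.5 h at 37 C. Viability was read in the same well by CellTiter-Fluor.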

[27] = tested on: thyroid hormone receptor (rat, GH3 cells); experiment: qHTS assay to identify small molecule agonists of the thyroid receptor (TR) signaling pathway (AID 743066; calls by dose curve)
[28] = biological target: Estrogen receptor (Homo sapiens) (UniProt P03372); experiment: qHTS assay to identify small molecule agonists of the estrogen receptor alpha (ER-alpha) signaling pathway (AID 743075; calls by dose curve;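 also: HEK293 GripTite cells with ER-alpha and UAS-driven beta-lactamase reporter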)
[29] = qHTS assay to identify small molecule antagonists of the estrogen receptor alpha (ER-alpha) signaling pathway using the BG1 cell line (AID 743080; calls by dose curve;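 also: BG1 cells stimulated with 17beta-estradiol alongside compound; series mostly up to about 70 µM; nearly all actives have a fitted effect of over 25% in size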)
Method in brief: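 Luminescence from a 4×ERE-luciferase reporter in BG1-Luc-4E2 cells served as read-out. Cells, pre-cultured 5 days in stripped-serum phenol-red-free medium, were exposed to compound with 17beta-estradiol co-stimulation for 21.5 h at 37 C.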

[30] = qHTS assay to identify small molecule antagonists of the estrogen receptor alpha (ER-alpha) signaling pathway using the BG1 cell line - cell viability counter screen (AID 743081);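 also: compound given together with 17beta-estradiol as the ER stimulus; series mostly up to about 70 µM; nearly all actives have a fitted effect of over 45% in size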
Aromatase (Homo sapiens) = Aromatase (Homo sapiens) (UniProt P11511); experiment: qHTS assay to identify aromatase inhibitors (AID 743083); also: series mostly up to about 70 µM; nearly all actives have a fitted effect of over 55% in size
[31] = qHTS assay to identify aromatase inhibitors - cell viability counter screen (AID 743084);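 also: cells stimulated with testosterone during compound exposure; nearly all actives have a fitted effect of over 55% in size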
[32] = biological target: Aryl hydrocarbon receptor (Homo sapiens) (UniProt P35869); experiment: qHTS assay to identify small molecule that activate the aryl hydrocarbon receptor (AhR) signaling pathway (AID 743085);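 also: HG2L7.5c1 human HepG2 liver cells with stably integrated DRE-driven firefly reporter; series mostly up to about 70 µM; nearly all actives have a fitted effect of over 15% in size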
Method in brief: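 Luminescence (ONE-Glo) from a dioxin-responsive-element luciferase reporter in HG2L7.5c1 HepG2 cells after 24 hr compound exposure at 37C; viability measured by CellTiter-Fluor fluorescence beforehand.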

[33] = biological target: Peroxisome proliferator-activated receptor gamma (Homo sapiens) (UniProt P37231); experiment: qHTS assay to identify small molecule agonists of the peroxisome proliferator-activated receptor gamma (PPARg) signaling pathway (AID 743094; active = well fitted activation curve with a large enough effect in the signal ratio in the repeat runs, not every such curve was filed as active; the % refers to the signal ratio)
Method in brief: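 Cell-based bla reporter, HEK293H background, PPARg-driven UAS. Pre-incubation 5 h, 37C, 5% CO2. Compound 17 h, 37C. Substrate 1 h RT; fluorescence.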

[34] = qHTS assay to identify small molecule antagonists of the estrogen related receptor (ERR) signaling pathway - cell viability counter screen (AID 1224818);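 also: series mostly up to about 46 µM; viability measured after 17.5 h of compound exposure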
Method in brief: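 Cytotoxicity check run alongside the ERR antagonist screen: cells exposed to test compounds 17.5 h at 37 C, viability taken as CellTiter-Fluor fluorescence intensity.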

[35] = qHTS assay to identify small molecule antagonists of the estrogen related receptor (ERR) signaling pathway (AID 1224819;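 also: luminescence from an ERR-driven luciferase reporter measured with One-Glo reagent; series mostly up to about 46 µM; nearly all actives have a fitted effect of over 50% in size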)
Method in brief: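 ERR reporter cells were plated at 2,000 cells/well and left 6 h at 37 C/5% CO2 before pin-tool transfer of compounds in DMSO. After 18 h at 37 C, One-Glo was added and luminescence was read 30 min later at room temperature.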

[36] = qHTS assay to identify small molecule agonists of the estrogen related receptor (ERR) signaling pathway (AID 1224820)
Method in brief: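 An ERR cell line provided by NTP was seeded at 2,000 cells per well and allowed to settle for 6 h before compounds in DMSO were added. After 18 h at 37 C, luciferase activity was measured by One-Glo luminescence.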

[37] = tested on: estrogen-related receptor alpha (ERRalpha) with PGC-1alpha coactivator, human; experiment: qHTS assay to identify small molecule antagonists of the estrogen related receptor signaling pathway with the pleiotropic PPARgamma coactivator (PGC) (AID 1224821; calls by dose curve;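 also: series mostly up to about 46 µM; lower luminescence signal means antagonism of PGC/ERR signalling; nearly all actives have a fitted effect of over 50% in size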)
Method in brief: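 A PGC/ERR cell line supplied by NTP is seeded, allowed 6 h at 37 C, and treated with test compounds in DMSO for 18 h. Signal is then measured as luciferase luminescence using One-Glo.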

[38] = qHTS assay to identify small molecule antagonists of the estrogen related receptor signaling pathway with the pleiotropic PPARgamma coactivator (PGC) cell viability counter screen (AID 1224822;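 also: series mostly up to about 46 µM; viability read after 17.5 h compound exposure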)
Method in brief: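 Viable cell signal (CellTiter-Fluor, 30 min, 37 C/5% CO2) was measured in PGC/ERR cells after a 17.5 h compound incubation.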

[39] = qHTS assay to identify small molecule agonists of the estrogen related receptor signaling pathway with the pleiotropic PPARgamma coactivator (PGC) (AID 1224823)
Method in brief: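 Compounds dissolved in DMSO are added by pin tool to PGC/ERR cells that have settled for 6 h, and incubation continues 18 h at 37 C. Reporter output is measured as One-Glo luminescence.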

Measured: Potency

Glucocorticoid receptor (Homo sapiens), sequence (P04150 whole entry, looked up): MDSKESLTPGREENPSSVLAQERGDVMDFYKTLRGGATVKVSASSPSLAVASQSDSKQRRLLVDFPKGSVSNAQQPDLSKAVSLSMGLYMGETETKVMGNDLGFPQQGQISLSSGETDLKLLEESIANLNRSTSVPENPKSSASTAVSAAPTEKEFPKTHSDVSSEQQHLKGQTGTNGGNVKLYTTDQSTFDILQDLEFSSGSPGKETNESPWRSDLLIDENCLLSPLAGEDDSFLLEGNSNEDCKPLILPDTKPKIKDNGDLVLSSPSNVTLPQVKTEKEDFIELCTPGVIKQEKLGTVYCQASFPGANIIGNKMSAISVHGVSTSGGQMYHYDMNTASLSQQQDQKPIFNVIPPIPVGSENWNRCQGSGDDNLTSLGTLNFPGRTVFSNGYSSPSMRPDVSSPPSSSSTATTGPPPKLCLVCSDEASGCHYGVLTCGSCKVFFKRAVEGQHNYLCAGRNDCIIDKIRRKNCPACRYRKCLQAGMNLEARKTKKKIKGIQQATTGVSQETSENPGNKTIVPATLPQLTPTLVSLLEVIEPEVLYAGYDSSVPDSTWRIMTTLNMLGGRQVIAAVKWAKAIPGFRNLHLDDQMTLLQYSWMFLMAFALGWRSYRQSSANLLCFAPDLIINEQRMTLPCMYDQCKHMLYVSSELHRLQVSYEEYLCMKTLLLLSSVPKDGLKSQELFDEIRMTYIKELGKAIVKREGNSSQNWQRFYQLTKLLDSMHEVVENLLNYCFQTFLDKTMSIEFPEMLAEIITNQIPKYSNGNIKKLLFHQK
Aromatase (Homo sapiens), sequence (P11511 whole entry, looked up): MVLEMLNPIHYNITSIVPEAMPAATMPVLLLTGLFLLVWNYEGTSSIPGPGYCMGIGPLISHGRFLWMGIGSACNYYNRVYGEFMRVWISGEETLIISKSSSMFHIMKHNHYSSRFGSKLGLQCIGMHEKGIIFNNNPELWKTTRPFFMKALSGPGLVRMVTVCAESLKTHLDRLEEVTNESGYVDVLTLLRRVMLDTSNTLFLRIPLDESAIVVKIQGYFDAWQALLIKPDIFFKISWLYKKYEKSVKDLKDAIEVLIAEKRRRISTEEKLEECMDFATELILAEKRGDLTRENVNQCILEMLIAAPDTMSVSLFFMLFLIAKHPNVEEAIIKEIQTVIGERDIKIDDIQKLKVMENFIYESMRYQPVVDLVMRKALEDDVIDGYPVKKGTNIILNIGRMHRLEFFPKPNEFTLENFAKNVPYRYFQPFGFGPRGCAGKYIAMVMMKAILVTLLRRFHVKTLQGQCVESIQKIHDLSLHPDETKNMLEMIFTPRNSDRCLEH
Peroxisome proliferator-activated receptor gamma (Homo sapiens), sequence (P37231 whole entry, looked up): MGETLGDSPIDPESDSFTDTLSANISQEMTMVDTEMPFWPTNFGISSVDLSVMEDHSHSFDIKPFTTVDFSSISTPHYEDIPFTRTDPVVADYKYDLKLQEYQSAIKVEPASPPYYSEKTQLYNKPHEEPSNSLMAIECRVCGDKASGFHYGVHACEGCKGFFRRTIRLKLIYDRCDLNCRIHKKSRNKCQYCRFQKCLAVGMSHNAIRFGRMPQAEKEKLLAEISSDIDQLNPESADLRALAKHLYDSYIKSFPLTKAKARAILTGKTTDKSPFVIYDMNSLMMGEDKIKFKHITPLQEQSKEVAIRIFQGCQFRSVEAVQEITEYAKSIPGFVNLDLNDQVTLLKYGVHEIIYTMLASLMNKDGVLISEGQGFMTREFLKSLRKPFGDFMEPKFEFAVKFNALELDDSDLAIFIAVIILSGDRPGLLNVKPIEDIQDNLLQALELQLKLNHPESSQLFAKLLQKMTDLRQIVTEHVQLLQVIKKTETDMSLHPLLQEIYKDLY
Aryl hydrocarbon receptor (Homo sapiens), sequence (P35869 whole entry, looked up): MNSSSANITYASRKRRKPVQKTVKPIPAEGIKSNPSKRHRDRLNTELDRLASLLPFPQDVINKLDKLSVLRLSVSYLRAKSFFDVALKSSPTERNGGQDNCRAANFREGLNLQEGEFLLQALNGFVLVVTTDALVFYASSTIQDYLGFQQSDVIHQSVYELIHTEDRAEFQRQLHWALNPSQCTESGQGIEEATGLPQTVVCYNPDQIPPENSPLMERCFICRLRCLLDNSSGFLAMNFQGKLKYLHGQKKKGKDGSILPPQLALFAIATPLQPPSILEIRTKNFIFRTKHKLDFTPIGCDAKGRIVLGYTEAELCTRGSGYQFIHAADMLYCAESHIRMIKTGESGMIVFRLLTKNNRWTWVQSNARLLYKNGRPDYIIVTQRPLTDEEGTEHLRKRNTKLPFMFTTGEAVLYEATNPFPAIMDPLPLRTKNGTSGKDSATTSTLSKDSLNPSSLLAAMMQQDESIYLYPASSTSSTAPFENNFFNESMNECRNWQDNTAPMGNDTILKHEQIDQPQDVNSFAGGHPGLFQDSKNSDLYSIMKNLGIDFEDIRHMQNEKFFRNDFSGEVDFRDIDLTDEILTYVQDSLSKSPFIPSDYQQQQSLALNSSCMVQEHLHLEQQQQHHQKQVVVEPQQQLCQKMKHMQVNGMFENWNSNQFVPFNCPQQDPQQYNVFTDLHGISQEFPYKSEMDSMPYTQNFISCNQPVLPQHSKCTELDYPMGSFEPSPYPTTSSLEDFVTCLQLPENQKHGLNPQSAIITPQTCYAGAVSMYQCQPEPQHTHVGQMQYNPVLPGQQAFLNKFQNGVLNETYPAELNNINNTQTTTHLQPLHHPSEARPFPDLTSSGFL
Estrogen receptor (Homo sapiens), sequence (P03372 whole entry, looked up): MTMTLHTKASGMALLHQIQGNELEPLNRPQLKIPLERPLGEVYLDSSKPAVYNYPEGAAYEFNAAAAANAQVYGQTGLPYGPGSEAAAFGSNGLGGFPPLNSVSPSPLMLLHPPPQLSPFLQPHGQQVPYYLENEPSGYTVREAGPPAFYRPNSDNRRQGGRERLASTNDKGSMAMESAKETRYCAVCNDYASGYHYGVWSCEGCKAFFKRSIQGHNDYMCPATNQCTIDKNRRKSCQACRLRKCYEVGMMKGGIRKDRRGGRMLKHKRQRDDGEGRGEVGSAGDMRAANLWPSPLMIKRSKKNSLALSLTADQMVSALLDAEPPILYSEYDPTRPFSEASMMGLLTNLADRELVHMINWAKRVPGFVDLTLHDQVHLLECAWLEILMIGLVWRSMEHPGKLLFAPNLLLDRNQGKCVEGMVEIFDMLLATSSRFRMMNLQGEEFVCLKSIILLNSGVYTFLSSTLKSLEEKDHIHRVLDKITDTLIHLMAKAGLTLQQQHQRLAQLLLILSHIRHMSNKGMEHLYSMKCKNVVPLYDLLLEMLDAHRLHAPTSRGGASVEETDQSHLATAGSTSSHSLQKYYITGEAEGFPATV

CCCCc1ccc(C(=O)O)nc1
inactive: all assays above
